ERK EGF inh = blocks ERK signaling stimulated by EGF; Potency, µM (doses to about 11.5 µM), inactives show at the highest dose activity change, negative = inhibition, usual class: inhibitors; HEK293-V1b, EGF-stimulated phospho-ERK AlphaScreen; hit rate 0.41% among 130,000;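 note: plate controls were stimulated vehicle wells for no effect and unstimulated vehicle basal for full effect; nearly all actives have a fitted effect of over 55% in size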
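Cell line HEK293 (stable V1b), low serum overnight. Pretreatment: compound 30 min, 37C. EGF 25 nM, 5 min. Detection: SureFire AlphaScreen, 5 h RT. AC50 via standard Hill equation.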
NPSR antag = antagonists of human neuropeptide S receptor cAMP signaling; CHO-NPSR cells, cAMP TR-FRET, antagonist mode; Q6W5P4; AID 1461; hit rate 1% among 220,000; Potency, µM (titrated, usually from 38.3 µM), without a hit: top-dose activity change, negative = inhibition, hits mostly inhibitors; note: nearly all actives have a fitted effect of over 50% in size
Target sequence (Q6W5P4 whole entry, looked up): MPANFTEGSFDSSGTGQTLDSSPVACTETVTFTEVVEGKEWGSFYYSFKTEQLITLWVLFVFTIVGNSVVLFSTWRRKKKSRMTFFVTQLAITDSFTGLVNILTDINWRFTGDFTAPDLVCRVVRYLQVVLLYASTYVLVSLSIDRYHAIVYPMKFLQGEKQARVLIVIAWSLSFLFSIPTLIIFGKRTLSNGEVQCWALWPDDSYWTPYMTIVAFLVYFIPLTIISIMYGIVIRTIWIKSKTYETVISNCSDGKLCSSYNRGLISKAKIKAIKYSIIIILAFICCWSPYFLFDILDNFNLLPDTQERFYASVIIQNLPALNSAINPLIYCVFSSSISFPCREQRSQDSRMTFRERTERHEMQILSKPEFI
An asterisk follows results filed as active; [ ] = another dose, or the depositor's remark. The entries come from a sample that favours hits as a whole. Calls come from the whole dose curve; as a rule, active = well fitted curve in the direction sought with a large enough effect; inconclusive = small, poorly fitted or top-dose-only effect, or another doubt; inactive = no such curve, though single readings can be large; an effect the other way counts as inactive or inconclusive. Unless noted, % is set by controls: 0 for no effect and ±100 for the full control effect; potency is the fitted concentration of half-maximal effect.

`CC1=C/C(=N\Nc2ccccc2[N+](=O)[O-])CC(C)(C)C1` gave ERK EGF inh 13µM* and NPSR antag -6%.
`Cc1ccc(-n2c(-c3ccc(Br)cc3)c[n+]3c2CCc2ccc4cccnc4c2-3)cc1` gave NPSR antag 10µM*.
`Nc1cc2nsnc2cc1Br` gave NPSR antag 2.5µM*.
For O=C(O)C=Cc1ccc(Cn2ccnc2)cc1 the results were ERK EGF inh -11%.
Screening O=Nc1c(-c2c(O)[nH]c3cc(Br)ccc23)[nH]c2ccccc12 returned ERK EGF inh 28µM* and NPSR antag inconclusive.
Screening Cc1ccc(C)c(NC(=S)NC(NC(=O)N(C)C)C(Cl)(Cl)Cl)c1 (configuration not stated) returned NPSR antag -19%[46.1 µM].
C=CCC(Nc1ccc(OC)cc1)(C(=O)OCC)c1ccccc1 (configuration not stated) was read as ERK EGF inh -10%.
CC(C)[C@H](CO)Nc1nc(Nc2cccc(Cl)c2)c2ncn(C(C)C)c2n1 was read as ERK EGF inh -17%.
For COc1cccc([C@@H]2Oc3ccc(Br)cc3C(=O)[C@H]2OC(=O)NS(=O)(=O)c2ccc(C)cc2)c1 the results were ERK EGF inh -3%.
For COc1ccc(-c2nc(C#N)c(NCCc3ccccc3)o2)cc1 the results were ERK EGF inh 28µM* and NPSR antag -25%[46.1 µM].
Cc1cccc(CNc2nc(-c3ccccc3CN(C)C)nc3ccccc23)c1 was read as ERK EGF inh 20%.
`CCC(=O)O[C@@]1(C(=O)CCl)C(C)CC2C3CCC4=CC(=O)C=C[C@@]4(C)[C@]3(F)C(O)C[C@]21C` (some centres not stated) gave ERK EGF inh 10%.
Screening C=C[C@@]1(C)CC[C@H](O)[C@H]2C(=O)CCC[C@@H]21 returned ERK EGF inh -4%.
Screening Nc1cccc2nsnc12 returned ERK EGF inh 7%[57.5 µM] and NPSR antag -2%.
N#Cc1ccccc1-c1cncnc1NCc1cccnc1 was read as ERK EGF inh 21%.
For COc1ccc(N2CCC(CNC(=S)Nc3cccc(OC)c3)C2)cc1 (configuration not stated) the results were ERK EGF inh inconclusive and NPSR antag -10%.
Screening O=[N+]([O-])c1cc(C(F)(F)F)cc([N+](=O)[O-])c1NN=C1CCCCC1 returned ERK EGF inh 18µM* and NPSR antag 2%[46.1 µM].
`COC(=O)[C@H]1O[C@@H](c2cc(OC)c(C)c(OC)c2OCc2ccccc2)[C@H](C)[C@H]2O[C@@]12C` gave ERK EGF inh 3%.
Screening CC1=C(C(=O)O)N2C(=O)C(NC(=O)C(N)c3ccccc3)C2SC1 (configuration not stated) returned ERK EGF inh 22%.
For CC(=O)NC(=S)Nc1ccc(-c2nc3ccc(C)cc3s2)cc1 the results were NPSR antag 10µM*.
COc1ccc(-c2nc(-c3ccccc3)c(NC(C)C)o2)cc1 was read as ERK EGF inh -6%.
For Cc1cc(C(=O)N/N=C/c2cc(Cl)cc([N+](=O)[O-])c2O)c2ccccc2n1 the results were ERK EGF inh -1% and NPSR antag -1%.
For c1ccc(N2CCN(Cc3ccnc4ccccc34)CC2)cc1 the results were NPSR antag 28%[46.1 µM].
`CC(=O)c1ccc(NC(=O)COC(=O)c2ccccc2N=Nc2ccc(N(C)C)cc2)cc1` gave ERK EGF inh 28% and NPSR antag 6%.
`CCOC(=O)c1sc(=NC(=O)c2ccc(S(=O)(=O)N3CC(C)OC(C)C3)cc2)n(C)c1C` (configuration not stated) gave NPSR antag 10µM*.
Screening CCOC(=O)c1sc(=NC(=O)c2ccc(C)c(C)c2)n(C)c1C returned ERK EGF inh 3% and NPSR antag 32%.
For CC(=O)c1cccc2c(O)c(C3=Nc4ccccc4C3=O)[nH]c12 the results were ERK EGF inh 25µM* and NPSR antag inconclusive.
Screening C(=N\n1cnnc1)/c1ccc(OCc2ccccc2)cc1 returned NPSR antag -6%[46.1 µM].
For COc1cccc(C(=O)CC2c3c(c(Br)c4c(c3OC)OCO4)CCN2C)c1 (configuration not stated) the results were ERK EGF inh -2%.
Cc1cc2c(Nc3ccccc3)ncnc2s1 was read as ERK EGF inh 14µM* and NPSR antag -4%.
For COc1ccc2c(c1OC)C(Cc1ccccc1)N1CCc3cc4c(cc3C1=C2)OCO4 (configuration not stated) the results were ERK EGF inh -7%.
For CN(C)CC[C@H](c1ccc(Br)cc1)c1ccccn1 the results were ERK EGF inh -7%[25.7 µM].
Screening COC/C=C/C1=CC2=CC(=O)C(C)(OC(=O)c3ccc(Cl)nc3)C(=O)C2=CO1 (configuration not stated) returned ERK EGF inh -12%.
`Cc1ccc(O)c(C(=O)c2cc(C#N)c3nc4ccccc4n3c2)c1` gave ERK EGF inh 32µM* and NPSR antag -12%.
O=S(=O)(c1ccccc1)N1CCC2(CCCN(Cc3ccncc3)C2)CC1 was read as ERK EGF inh 10%.
For Cc1cc(N/N=C/c2ccc(N(C)C)cc2)nc(NCc2ccccc2)n1 the results were ERK EGF inh -20%[57.5 µM] and NPSR antag 10µM*.
Screening Oc1c(C(c2cccs2)N2CCN(c3ccccc3)CC2)ccc2cccnc12 (configuration not stated) returned NPSR antag 16µM*.
For Fc1ccc2[nH]c3c(N4CCc5ccccc5C4)ncnc3c2c1 the results were ERK EGF inh inconclusive and NPSR antag 57%.
`CC(=O)c1cc2c(cc1O)OC(C)(C)C=C2` gave ERK EGF inh 20%.
For COc1cc(NS(=O)(=O)c2ccc(NC(=S)NC(=O)/C=C/c3ccco3)cc2)ncn1 the results were ERK EGF inh -3% and NPSR antag 10µM*.
Screening CNC(=O)Oc1ccc2c(c1)[C@@]1(C)CCN(C)C1N2C (some centres not stated) returned ERK EGF inh 19%.
Screening CC(=O)OCCNc1cc(N2CCN(C)CC2)c2noc3c2c1C(=O)c1ccccc1-3 returned ERK EGF inh inconclusive and NPSR antag 10µM*.
`Cc1cc(C)n(-c2nc(NC(C)(C)C)nc(NC(C)(C)C)n2)n1` gave NPSR antag -4%[46.1 µM].
`CCCn1c(-c2ccc(F)cc2)nc2c(NCCN3CCCCC3)nc(C)nc21` gave ERK EGF inh -2%.
O=C(COc1ccccc1Cl)NC(=S)Nc1ccc(CN2CCOCC2)cc1 was read as ERK EGF inh -12% and NPSR antag -3%.
O=C(CSCc1cccc(Br)c1)N=Nc1c(O)[nH]c2ccccc12 was read as NPSR antag -15%[46.1 µM].
Screening CCCCCC(=O)/C=C/C=C\C/C=C\C/C=C\CCCC(=O)O returned ERK EGF inh 5%.
